How the values were obtained:
Experiment in all cases: PBM binding z-score (relative to random genomic background probes); higher = stronger binding; sequences stand for … in GC…GCGATTGACAGCGTAGAATGAAGG
[1] = test system: FXR:RXRa (NR concentration 270 nM, RXRa partner concentration 90 nM)
How it was run: (§1)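 Antibodies against each partner of ligand-free nuclear receptor dimers (one per run) detected binding on custom Agilent 4×180K protein-binding microarrays after 1 h incubation. The double-stranded probes had 34-nt variable regions carrying direct-repeat seeds, single-nucleotide variants, half-site ablations and random human genomic background sequences. Binding z-scores, from regression-normalized fluorescence, use the random background probes as reference.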

[2] = test system: LXRa:RXRa (NR concentration 270 nM, RXRa partner concentration 90 nM)
How it was run: as §1

[3] = test system: LXRa homodimer (NR concentration 270 nM)
How it was run: as §1

[4] = test system: LXRb:RXRa (NR concentration 270 nM, RXRa partner concentration 90 nM)
How it was run: as §1

[5] = test system: LXRb homodimer (NR concentration 270 nM)
How it was run: as §1

[6] = test system: PPARa:RXRa (NR concentration 270 nM, RXRa partner concentration 90 nM)
How it was run: as §1

[7] = test system: PPARg:RXRa (NR concentration 180 nM, RXRa partner concentration 90 nM)
How it was run: as §1

[8] = test system: PPARg:RXRa 270nM:90nM, anti-RXR (NR concentration 270 nM, RXRa partner concentration 90 nM)
How it was run: as §1

[9] = test system: PPARg:RXRa 30nM:10nM, anti-RXR (NR concentration 30 nM, RXRa partner concentration 10 nM)
How it was run: as §1

[10] = test system: PPARg:RXRa 90nM:30nM, anti-RXR (NR concentration 90 nM, RXRa partner concentration 30 nM)
How it was run: as §1

[11] = test system: PPARg:RXRa DBDmut IVT, anti-RXR (DBD mutation: RXRa K156A/R161A, NR concentration 270 nM, RXRa partner concentration 90 nM)
How it was run: as §1

[12] = test system: PPARg:RXRa IVT, anti-PPARg (NR concentration 270 nM, RXRa partner concentration 90 nM)
How it was run: as §1

[13] = test system: PPARg DBDmut:RXRa IVT, anti-PPARg (DBD mutation: PPARg1 K132A/R137A, NR concentration 270 nM, RXRa partner concentration 90 nM)
How it was run: as §1

[14] = test system: PPARg DBDmut IVT, anti-PPARg (DBD mutation: PPARg1 K132A/R137A, NR concentration 270 nM)
How it was run: as §1

[15] = test system: PPARg homodimer (NR concentration 180 nM)
How it was run: as §1

[16] = test system: PXR:RXRa (NR concentration 270 nM, RXRa partner concentration 90 nM)
How it was run: as §1

[17] = test system: PXR homodimer (NR concentration 270 nM)
How it was run: as §1

[18] = test system: RARa:RXR (NR concentration 270 nM, RXRa partner concentration 90 nM)
How it was run: as §1

[19] = test system: RARa homodimer (NR concentration 270 nM)
How it was run: as §1

[20] = test system: RARb:RXRa (NR concentration 270 nM, RXRa partner concentration 90 nM)
How it was run: as §1

Sequence | PBM binding z-score [1] | PBM binding z-score [2] | PBM binding z-score [3] | PBM binding z-score [4] | PBM binding z-score [5] | PBM binding z-score [6] | PBM binding z-score [7] | PBM binding z-score [8] | PBM binding z-score [9] | PBM binding z-score [10] | PBM binding z-score [11] | PBM binding z-score [12] | PBM binding z-score [13] | PBM binding z-score [14] | PBM binding z-score [15] | PBM binding z-score [16] | PBM binding z-score [17] | PBM binding z-score [18] | PBM binding z-score [19] | PBM binding z-score [20]
TTACCAAGGTGAGCTGAGGTCTTTGATCCAACTC | -0.159 | 0.0694 | -0.392 | -0.341 | -1.02 | 0.662 | -0.133 | 0.0949 | -0.176 | -0.0349 | 0.776 | 1.72 | -0.073 | -0.0335 | -0.466 | 2 | -0.613 | 2.56 | -0.713 | 1.17
CGTCCAAGGTCAATGCTAGGTCATTGAAAGCATT | 7.16 | 6.36 | 5.55 | 4.79 | 1.21 | 5.28 | 4.04 | 4.94 | 1.89 | 3.66 | 3.36 | 3.99 | 1.51 | 0.205 | 6.45 | 5.79 | 3.15 | 6.69 | 1.7 | 5.19
CCTCCGAGGACAACAGGAGGTCAGAGCTGCCAGA | 1.35 | 2.3 | 2.21 | 1.51 | -0.302 | 2.02 | 0.575 | 0.211 | -0.642 | -0.107 | -0.0648 | 0.335 | -1.15 | -1.76 | 1.29 | 2.17 | 0.291 | 2.7 | -0.117 | 2.88
TCGAGTAGGTTAGGCGCATTCAGAATGGCGTCGA | -0.434 | -0.29 | -0.682 | -0.547 | -1.16 | 0.216 | -0.326 | 0.786 | 0.835 | 0.489 | 1.8 | 0.832 | -1.24 | -1.21 | -1.2 | -0.58 | -0.715 | -0.497 | -1.02 | 0.105
GCTGCTAGGTCAGGTTGGTCAGCCAACGGGTACG | 1.12 | 0.345 | -0.418 | 0.336 | -0.341 | 1.36 | 0.298 | 1.1 | -0.412 | 0.115 | 2.43 | 2.2 | -1.3 | -1.25 | 0.608 | 0.00259 | -0.305 | 0.503 | -0.0936 | 3.2
AGTCAAAGTTCTCTAGGTAACGTAAGATTCAGCT | 0.109 | -0.065 | 0.22 | 0.0719 | -0.356 | 0.668 | 0.831 | 1.19 | 0.092 | 0.81 | 1.68 | 2.51 | 0.928 | 0.591 | 0.225 | 0.000883 | 0.167 | 0.366 | 0.183 | 0.732
CGTCCAAGGTCAACGTCAGTGAAAGAGACTCGAA | 7.13 | 5.39 | 0.128 | 4.19 | 0.597 | 5.64 | 5.37 | 5.51 | 1.61 | 4.17 | 3.75 | 3.71 | 0.344 | -0.9 | 2.39 | 3.66 | 0.793 | 4.09 | 1.2 | 5.37
TCATATAGGTAAATGCCAGGTGAAAGTCCGATCT | 1.31 | 1.12 | 0.378 | 0.902 | 0.0242 | 1.62 | 0.873 | 2.48 | 3.67 | 3.1 | 4.32 | 2.79 | 1.11 | 0.542 | 0.867 | 0.553 | 0.292 | 1.21 | 0.678 | 0.624
CAAAGTAGGTCAAAGGTCAAAGTCGAGCCAACCA | 8.51 | 7.21 | 5.79 | 7.26 | 3.36 | 7.84 | 14.1 | 11.4 | 14.4 | 13.2 | 8.81 | 9.31 | 4.15 | 2.43 | 4.72 | 7.22 | 2.39 | 8.98 | 3.23 | 5.92
CCTAGCAGTCCAGGGTCACTCAAGCATTTCGCTT | 1.93 | 1.87 | -0.123 | 2.26 | -0.47 | 3.08 | 0.115 | 1.17 | -0.788 | 0.355 | -0.136 | 0.647 | -1.3 | -1.13 | 1.01 | 2.58 | 2.51e-05 | 3.02 | -0.3 | 2.33
TAACCTAGGTCAGATCGGGCCAGTATACGCTATA | 2.84 | 2.52 | 0.693 | 1.64 | 0.561 | 2.29 | 1.87 | 2.06 | 0.906 | 1.62 | 1.82 | 3.4 | 0.884 | -0.00517 | 1.09 | 1.54 | -0.137 | 1.38 | -0.0765 | 3.32
TCATATAGGTAAATGCGAGGTGAAAGTCCGATCT | 1.14 | 1.58 | 0.216 | 0.944 | -0.00137 | 2.07 | 1.06 | 2.53 | 4.02 | 3.07 | 4.13 | 3.06 | 1.27 | 1.1 | 1.14 | 1.1 | 0.0797 | 1.67 | 1.15 | 0.77
TCGAGTAGGTTAGTCAGGGCATTCAGCCAACATA | 0.179 | 0.175 | -0.126 | 0.121 | -0.771 | 0.625 | 0.0481 | 0.99 | 1.13 | 0.992 | 1.73 | 1.72 | 0.0156 | -0.832 | 0.613 | 0.173 | 0.204 | 0.135 | 0.35 | 0.484
TCGAGTAGGTTACCAATGGGGCATTCGGCTTTCT | -0.107 | 1.22 | -0.464 | 0.357 | -0.96 | 0.808 | 0.00688 | 0.931 | 0.855 | 0.717 | 3.25 | 2.7 | -1.22 | -1.07 | 0.209 | -0.187 | -0.566 | 0.111 | -1.05 | 0.768
